Laboratory results taken from PubChem BioAssay.
A number with no mark means an inactive call. A call without a number means that no potency is given here. For part of these data: Potency and affinity values are given separately. Calls of active or inactive are those of the source. Unless noted, how the calls were made is not given here.

Tests used:
[1] = antimalarial activity against Dd2 strain (AID 2302;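 active means growth inhibition above 50% at the single 2 µM test dose, taken to imply half-maximal potency below 2 µM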); conditions: P. falciparum Dd2 in RBCs, LDH growth readout, 72 h; at 2 µM; stronger effect = higher value
[2] = HepG2 cytotoxicity, primary screen, cytotoxicity control for P. falciparum antimalarial project, cell-based, ATP luminescence (AID 2303;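 active means inhibition above 50%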); conditions: HepG2 viability, 24-48 h, at 10 µM, stronger effect = higher value
[3] = biological target: L-lactate dehydrogenase (Plasmodium falciparum (isolate CDC / Honduras)) (UniProt Q27743); experiment: PfLDH activity inhibition – cell lysate, 3D7 strain, counter-screen for P. falciparum growth inhibition project (AID 2304); conditions: P. falciparum 3D7 crude extract, LDH APAD/NBT absorbance; at 2 µM; stronger effect = higher value
[4] = inhibition of 3D7 malaria parasite growth – strain 3D7 (AID 2306); conditions: P. falciparum 3D7 erythrocytic growth, LDH absorbance, 72 h; at 2 µM; stronger effect = higher value
[5] = biological target: Calcium-dependent protein kinase 1 (Plasmodium falciparum (isolate 3D7)) (UniProt P62344); experiment: PfCDPK1 kinase inhibitors, biochemical, TCAMS library (AID 1159585; cut-off not given, nearly all actives have IC50 up to about 0.98 µM;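 further: inhibitors leave more ATP so luminescence rises with inhibition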); conditions: recombinant PfCDPK1, Kinase-Glo ATP depletion luminescence
[6] = biological target: Plasmodium falciparum protein kinase 6 (PK6, PF3D7_1337100) (UniProt Q8IDW1); experiment: PfPK6 kinase inhibitors, biochemical, TCAMS library (AID 1159586); conditions: recombinant PfPK6, Kinase-Glo ATP depletion luminescence
[7] = biological target: Protein kinase 7 (PK7), Plasmodium falciparum 3D7 (PF3D7_0213400) (UniProt Q7YTF7); experiment: inhibition of Plasmodium PK7 catalytic activity – biochemical, TCAMS antimalarial set, Kinase-Glo luminescence (AID 1159587); conditions: recombinant PfPK7, Kinase-Glo ATP depletion luminescence
[8] = biological target: Calcium-dependent protein kinase 4 (Plasmodium falciparum (isolate 3D7)) (UniProt Q8IBS5); experiment: PfCDPK4 kinase inhibitors, biochemical, TCAMS library (AID 1159588; cut-off not given, nearly all actives have IC50 up to about 0.91 µM); conditions: recombinant PfCDPK4, Kinase-Glo ATP depletion luminescence
Chain of Calcium-dependent protein kinase 4 (Plasmodium falciparum (isolate 3D7)) (Q8IBS5 whole entry, looked up): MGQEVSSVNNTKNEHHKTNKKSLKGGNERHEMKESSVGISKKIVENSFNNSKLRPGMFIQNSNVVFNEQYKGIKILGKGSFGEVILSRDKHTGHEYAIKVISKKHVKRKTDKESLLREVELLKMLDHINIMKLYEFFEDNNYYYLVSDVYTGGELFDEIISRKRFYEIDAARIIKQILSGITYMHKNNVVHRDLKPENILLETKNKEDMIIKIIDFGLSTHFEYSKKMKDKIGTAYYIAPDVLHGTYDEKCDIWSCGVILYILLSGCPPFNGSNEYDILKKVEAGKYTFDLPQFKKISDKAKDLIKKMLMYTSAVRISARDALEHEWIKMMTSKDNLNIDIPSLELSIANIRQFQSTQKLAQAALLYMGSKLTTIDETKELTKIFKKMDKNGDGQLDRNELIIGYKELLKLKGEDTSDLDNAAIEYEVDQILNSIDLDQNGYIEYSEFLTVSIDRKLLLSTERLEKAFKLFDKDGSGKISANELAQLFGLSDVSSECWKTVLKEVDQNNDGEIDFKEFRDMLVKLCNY

Chain of Calcium-dependent protein kinase 1 (Plasmodium falciparum (isolate 3D7)) (P62344 whole entry, looked up): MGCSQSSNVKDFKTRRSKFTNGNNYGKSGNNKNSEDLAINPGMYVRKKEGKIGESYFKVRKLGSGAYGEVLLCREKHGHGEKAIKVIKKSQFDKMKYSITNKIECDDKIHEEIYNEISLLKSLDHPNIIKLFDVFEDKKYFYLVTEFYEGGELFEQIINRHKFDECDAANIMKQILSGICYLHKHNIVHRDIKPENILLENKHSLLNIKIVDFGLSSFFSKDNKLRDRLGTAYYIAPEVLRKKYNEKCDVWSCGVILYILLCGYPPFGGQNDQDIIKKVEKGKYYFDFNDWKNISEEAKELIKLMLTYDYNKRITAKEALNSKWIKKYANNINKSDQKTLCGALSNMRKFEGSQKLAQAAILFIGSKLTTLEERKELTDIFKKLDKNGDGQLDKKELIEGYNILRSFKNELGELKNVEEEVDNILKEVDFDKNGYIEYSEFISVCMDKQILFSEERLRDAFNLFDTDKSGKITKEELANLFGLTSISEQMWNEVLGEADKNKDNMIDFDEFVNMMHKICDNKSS
Chain of Plasmodium falciparum protein kinase 6 (PK6, PF3D7_1337100) (Q8IDW1 1-305): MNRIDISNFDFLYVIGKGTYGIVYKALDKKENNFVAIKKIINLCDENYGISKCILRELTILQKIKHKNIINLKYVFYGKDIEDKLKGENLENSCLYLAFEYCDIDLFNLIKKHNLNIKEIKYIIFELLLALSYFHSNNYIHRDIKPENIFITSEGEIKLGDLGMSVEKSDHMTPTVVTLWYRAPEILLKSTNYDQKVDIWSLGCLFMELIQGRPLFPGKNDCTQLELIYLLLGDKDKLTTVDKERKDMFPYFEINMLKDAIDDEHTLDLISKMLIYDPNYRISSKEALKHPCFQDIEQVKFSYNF
Chain of L-lactate dehydrogenase (Plasmodium falciparum (isolate CDC / Honduras)) (Q27743 whole entry, looked up): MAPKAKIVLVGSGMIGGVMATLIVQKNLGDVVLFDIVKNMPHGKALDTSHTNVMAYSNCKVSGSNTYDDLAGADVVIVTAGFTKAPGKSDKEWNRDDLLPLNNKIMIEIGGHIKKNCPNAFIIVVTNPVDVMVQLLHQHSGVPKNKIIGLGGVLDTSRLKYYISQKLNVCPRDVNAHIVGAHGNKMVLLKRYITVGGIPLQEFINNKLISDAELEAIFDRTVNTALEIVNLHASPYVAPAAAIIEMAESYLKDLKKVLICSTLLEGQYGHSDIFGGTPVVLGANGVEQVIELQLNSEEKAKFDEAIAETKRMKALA
Chain of Protein kinase 7 (PK7), Plasmodium falciparum 3D7 (PF3D7_0213400) (Q7YTF7 1-343): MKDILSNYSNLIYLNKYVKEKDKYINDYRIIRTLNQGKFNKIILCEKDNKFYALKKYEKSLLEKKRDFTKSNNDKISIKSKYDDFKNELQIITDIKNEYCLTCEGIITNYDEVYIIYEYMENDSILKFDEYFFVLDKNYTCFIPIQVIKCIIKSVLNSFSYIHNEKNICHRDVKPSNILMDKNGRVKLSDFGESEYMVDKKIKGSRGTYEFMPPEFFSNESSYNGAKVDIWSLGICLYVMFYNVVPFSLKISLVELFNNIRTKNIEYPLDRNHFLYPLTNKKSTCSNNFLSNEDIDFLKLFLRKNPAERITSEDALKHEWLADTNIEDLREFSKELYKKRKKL

Structure (SMILES)	growth inhibition [1] [%]	inhibition [2]	inhibition [3] [%]	growth inhibition [4]	outcome [5]	outcome [6]	outcome [7]	outcome [8]
COc1ccccc1C(=O)Nc1cccc(N2CCC(NCc3ccc(-n4cccn4)cc3)CC2)c1	30	9%	-1	86% (active)	inactive	inactive	inactive	inactive
Cn1nc(-c2ccccc2F)c2cc(C(=O)NC3CCN(Cc4ccccc4)CC3)sc21	34	5%	3	97% (active)	inactive	inactive	inactive	inactive
O=[N+]([O-])c1cccc(C(Nc2ccccn2)c2ccc3cccnc3c2O)c1 (stereo not drawn)	29	53% (active)	0	86% (active)	inactive	inactive	inactive	inactive
CCCn1cc2c(ccc3nc(N)nc(N)c32)n1	0	65% (active)	5	95% (active)	inactive	inactive	inactive	inactive
CN1CCN(c2ccnc3ccc(NC(=O)Nc4c(Cl)cccc4Cl)cc23)CC1	12	11%	-1	96% (active)	inactive	inactive	inactive	inactive
CCc1nc(N)nc(N)c1-c1ccc(C(C)C)cc1	-4	3%	1	92% (active)	inactive	inactive	inactive	inactive
